The nature of assay [1]: CCTE_Harrill_HTTr_CellCount_MCF7: CCTE's Cell Proliferation Assessment for the High-Throughput Transcriptomics (HTTr) Platform, Harrill Lab (AID 2284012; active = hit-call score of the fitted dose curve at least 0.9, where 1 is the maximum;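 also: cells exposed to compound for six hours; intended direction is loss of nuclei count meaning fewer cells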). In short, it runs like this:
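Cell count served as viability reporter: loss of Hoechst-stained nuclei, counted by high content imaging, marks decreased growth or survival. Exposure was 6 h in MCF-7 cells across eight concentrations, with DMSO as baseline.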

Assay [2] deals with Estrogen receptor (Homo sapiens) (UniProt P03372). The experiment in a line: CCTE_Deisenroth_AIME_384WELL_LUC_Active: CCTE's 384-well Estrogen Receptor Transactivation Assay with AIME metabolic competence (ERTA luciferase; metabolism positive), Deisenroth Lab (AID 2284030; active = hit-call score of the fitted dose curve at least 0.9, where 1 is the maximum). In short, it runs like this:
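In this metabolism-positive format, a 2-hour exposure to alginate-immobilized rat S9 precedes a 24 hour luciferase transactivation readout in VM7Luc4E2 cells. Dosing spans 10 concentrations from 0.002 to 200 uM.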

The nature of assay [3]: CCTE_Shafer_MEA_acute_burst_duration_mean: CCTE's Neural Acute Assay for Mean Burst Duration, Shafer Lab (AID 2284014).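 Also: hits are decreases in mean burst duration relative to DMSO controls.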 In outline:
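Mean burst duration was compared between a 40 min baseline and a 40 min recording in the presence of compound (0.03-40 uM, 37 C), giving percent change per well. Cultures were rat cortical neurons at DIV 13 or 15; wells needed ≥10 active electrodes.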

Assay [4] in a line: CCTE_Shafer_MEA_acute_per_burst_spike_number_mean: CCTE's Neural Acute Assay for Average Number of Spikes Per Burst, Shafer Lab (AID 2284015).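 Also: hits are decreases in mean spikes per burst versus baseline.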 In outline:
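Read-out: percent change in mean spikes per burst, each well's post-exposure 40-min recording versus its own 40-min baseline. Rat cortical cultures, DIV 13 or 15, compounds 0.03-40 uM; DMSO is negative control, loss-of-signal fitting.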

Assay [5] is described as follows: CCTE_Shafer_MEA_acute_interburst_interval_mean: CCTE's Neural Acute Assay for Mean Interburst Interval, Shafer Lab (AID 2284016).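 Also: percent change of mean interburst interval versus each well's own pre-dose baseline; curves fitted for decrease in interburst interval relative to DMSO.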 In outline: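 Rat cortical cultures, DIV 13/15; 20 min equilibration, 40 min baseline, compound 0.03-40 uM, 40 min re-recording, 37 C. Spikes detected at 8x rms noise (300-5000 Hz band-pass). Endpoint: % change in interburst interval, fitted in loss direction vs DMSO.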

Assay [6] can be described thus: CCTE_Shafer_MEA_acute_burst_percentage_mean: CCTE's Neural Acute Assay for Percentage of Spikes in a Burst, Shafer Lab (AID 2284017).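 As to AC50: curve fitted for loss of signal so potency reflects decreased burst percentage.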 In short, it runs like this: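 Rat cortical cultures, DIV 13/15, 37 C. Spikes detected at 8x rms noise (300-5000 Hz band-pass). Burst spikes/total spikes averaged across electrodes per well; % change post- vs pre-treatment (40 min each), loss-of-signal fit vs DMSO.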

A short description of assay [7]: CCTE_Shafer_MEA_acute_burst_percentage_std: CCTE's Neural Acute Assay for Standard Deviation of Burst Percentage, Shafer Lab (AID 2284018).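 Also: fitted in the negative direction so actives lower burst percentage SD.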 In short, it runs like this:
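Value is percent change from baseline in the across-electrode SD of spikes-in-bursts percentage, wells with >/= 10 active electrodes. Acute 40-min exposure to 0.03-40 uM on DIV 13 or 15 rat cortical cultures, recorded at 37 C after 40-min baseline.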

The nature of assay [8]: CCTE_Shafer_MEA_acute_per_network_burst_spike_number_mean: CCTE's Neural Acute Assay for Average Number of Spikes in a Network Burst, Shafer Lab (AID 2284019).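 As to AC50: curve fitted for loss of signal so actives reduce spikes per network burst.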 In outline: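 Percent change from baseline in mean spikes per network burst, spikes detected at 8x rms noise. Each compound at 0.03-40 uM in at least three wells of rat cortical cultures, recorded 40 min before and 40 min during exposure.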

A short description of assay [9]: CCTE_Shafer_MEA_acute_per_network_burst_spike_number_std: CCTE's Neural Acute Assay for Standard Deviation of Number of Spikes in a Network Burst, Shafer Lab (AID 2284020).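 Also: fitted for decrease in spike-number SD versus DMSO so actives lower it.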 In outline: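 Endpoint: percent change from 40 min baseline in standard deviation of spikes per network burst, after 40 min compound exposure (0.03-40 uM, 37 C). Cortical rat neurons on MEA at DIV 13 or 15; spikes detected at 8x rms noise, 300-5000 Hz band-pass.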

The nature of assay [10]: CCTE_Shafer_MEA_acute_per_network_burst_electrodes_number_mean: CCTE's Neural Acute Assay for Mean Number of Electrodes in a Network Burst, Shafer Lab (AID 2284021).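 Also: curves fitted for decreases only so hits reduce electrodes per burst.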 In short, it runs like this:
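Cultures of rat cortex neurons were exposed on DIV 13 or 15 to compounds at 0.03-40 uM in at least three wells each. Activity over 40 min before and 40 min after exposure at 37 C gave the percent change in electrodes per network burst.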

Assay [11] is described as follows: CCTE_Shafer_MEA_acute_network_burst_percentage: CCTE's Neural Acute Assay for Percentage of Network Bursts, Shafer Lab (AID 2284022).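 Also: curves fitted for loss so actives lower network burst percentage.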 In short, it runs like this:
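Cortical neurons from rat were grown over microelectrode arrays and used on day 13 or 15 in vitro. Wells with at least 10 active electrodes received test chemical at 0.03-40 uM. Activity during 40 min of exposure was compared with the preceding 40-min baseline.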

Assay [12] in a line: CCTE_Shafer_MEA_acute_cross_correlation_area: CCTE's Neural Acute Assay for Area of Cross Correlation, Shafer Lab (AID 2284024).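 Also: area under pooled inter-electrode spike cross-correlation near zero lag as percent change from own baseline; curves fitted for loss of cross-correlation area so actives lower synchrony.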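 As to outcome: rat primary cortical neuron networks on 48-well MEA at DIV 13 or 15 with 40 min exposure.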 In outline: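 Acute exposure of mature rat cortical networks (day 13 or 15 post-plating) to 0.03-40 uM compound. Spontaneous spiking on MEA, 40 min pre- and post-dose at 37 C.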
Assay [13] in a line: CCTE_Shafer_MEA_acute_cross_correlation_HWHM: CCTE's Neural Acute Assay for Cross Correlation at Half Width at Half Maximum, Shafer Lab (AID 2284026).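 Also: percent change per well from pre-dose baseline in spike cross-correlogram half width; hits are a decrease in cross-correlogram half width relative to DMSO.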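 As to outcome: spontaneous network firing of rat primary cortical neurons on multiwell microelectrode arrays.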 In outline:
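Primary cortex (rat), MEA, DIV 13/15; compound 0.03-40 uM; 40 min pre + 40 min post at 37 C; spike threshold 8x rms; wells need ≥10 active electrodes; endpoint = % change in cross-correlogram HWHM vs baseline, DMSO negative control.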

Assay [14] can be described thus: CCTE_Shafer_MEA_acute_synchrony_index: CCTE's Neural Acute Assay for Synchrony, Shafer Lab (AID 2284027).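 Also: network synchrony index of spontaneous spiking in primary rat cortical neurons on MEAs; fitted for loss of signal so actives lower synchrony relative to DMSO.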 In outline: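 Plates equilibrated 20 min at 37 C, baseline recorded 40 min, compound (0.03-40 uM) added, then 40 min more recorded. Cells: primary rat cortical neurons, DIV 13 or 15. Per-well synchrony index change analysed in negative direction against DMSO.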

In assay [15] the target is Estrogen receptor (Homo sapiens) (UniProt P03372). The experiment in a line: CCTE_Deisenroth_AIME_96WELL_LUC_Active: CCTE's 96-well Estrogen Receptor Transactivation Assay with AIME metabolic competence (ERTA luciferase; metabolism positive), Deisenroth Lab (AID 2284023; active = hit-call score of the fitted dose curve at least 0.9, where 1 is the maximum). In outline: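 Metabolism-positive mode: induced rat hepatic S9 in alginate microspheres conditions test solutions (0.002 - 200 uM, 10 points) for 2 hours. VM7Luc4E2 ER luciferase reporter cells then exposed 24 h; positive-direction fit against 17beta-estradiol, n=4 typical.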
Chain of Estrogen receptor (Homo sapiens) (P03372 whole entry, looked up): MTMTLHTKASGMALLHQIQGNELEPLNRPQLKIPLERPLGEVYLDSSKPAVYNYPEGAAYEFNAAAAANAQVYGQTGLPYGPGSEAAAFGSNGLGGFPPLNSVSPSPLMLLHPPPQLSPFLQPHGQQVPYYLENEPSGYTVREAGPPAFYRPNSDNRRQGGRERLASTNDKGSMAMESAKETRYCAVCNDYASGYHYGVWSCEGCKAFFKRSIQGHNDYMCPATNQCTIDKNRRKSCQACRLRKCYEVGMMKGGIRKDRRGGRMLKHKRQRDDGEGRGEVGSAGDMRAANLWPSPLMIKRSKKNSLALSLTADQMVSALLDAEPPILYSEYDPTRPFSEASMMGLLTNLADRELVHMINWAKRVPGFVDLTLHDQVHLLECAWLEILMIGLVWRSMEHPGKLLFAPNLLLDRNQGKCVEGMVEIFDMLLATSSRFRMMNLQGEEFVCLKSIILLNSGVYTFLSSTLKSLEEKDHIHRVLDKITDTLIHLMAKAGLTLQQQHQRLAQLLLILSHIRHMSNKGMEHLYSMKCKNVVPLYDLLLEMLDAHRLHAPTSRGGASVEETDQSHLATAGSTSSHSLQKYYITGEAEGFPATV

For assay [16] the target is unchanged. The experiment in a line: CCTE_Deisenroth_AIME_96WELL_LUC_Inactive: CCTE's 96-well Estrogen Receptor Transactivation Assay without AIME metabolic competence (ERTA luciferase; metabolism negative), Deisenroth Lab (AID 2284025; active = hit-call score of the fitted dose curve at least 0.9, where 1 is the maximum). In outline: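 Metabolism-negative arm: chemicals (0.002–200 uM, 10 points) incubated 2 h with alginate-water microspheres, then medium moved onto VM7Luc4E2 cells for 24 h luciferase read-out. Positive direction vs 17beta-estradiol; n≥4 experiments.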

Assay [17] can be described thus: CCTE_Deisenroth_AIME_96WELL_CTox_Active: Cytotoxicity Assessment (CTOX) in CCTE's 96-well Estrogen Receptor Transactivation Assay with AIME metabolic competence (metabolism positive), Deisenroth Lab (AID 2284028; active = hit-call score of the fitted dose curve at least 0.9, where 1 is the maximum). In short, it runs like this:
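Cytotoxicity in VM7Luc4E2 breast cells after 24 h exposure to medium from a 2 h metabolic pre-incubation with induced rat hepatic S9 in alginate microspheres; fluorescent live-cell protease readout, 10-point series 0.002–200 uM, n=4.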

Assay [18] can be described thus: CCTE_Shafer_MEA_dev_firing_rate_mean: CCTE's Neural Network Formation Assay for Mean Firing Rate, Shafer Lab (AID 2284031). In outline: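 Steps: seed rat cortical cells (1.5 x 10^5/well) with laminin on PEI-coated MEA; dose day 0; record DIV 5/7/9/12, full media and compound exchange after DIV 5 and 9 recordings; compute well-mean firing rate AUC.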
Assay [19] is described as follows: CCTE_Shafer_MEA_dev_per_burst_spike_percent: CCTE's Neural Network Formation Assay for Percent of Spikes in a Burst, Shafer Lab (AID 2284032). In short, it runs like this: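 Value is trapezoidal AUC over recordings on days 5, 7, 9 and 12 of the well-mean fraction of spikes falling in single-electrode bursts; rat cortical cultures exposed continuously from plating, treatment renewed DIV 5 and 9, fitted downward against DMSO.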

Inconclusive results are not listed. The source made the active and inactive calls. The calls were made as follows, unless noted: active = hit-call score of the fitted dose curve at least 0.9, where 1 is the maximum; inactive = score below 0.9. Peptide text beside a SMILES is read from it.

On to `O=C(Oc1ccccc1)c1ccccc1O`, for which the outcome in [1] and in [2] was inactive.

Turning to `Oc1ccccc1Cc1ccccc1O`, the AC50 (usually the concentration at which the activity in the assay is half-maximal) was 7.82 µM (active) in [3]; 8.01 µM (active) in [4]; 0.1 µM (active) in [5]; 6.16 µM (active) in assay [6]; 8.53 µM (active) in [7]; 1.96 µM (active) in [11]. Moreover, the figures for the AC50 in assay [12], in assay [13] and in assay [14] were 0.156 µM (active), 5.2 µM (active) and 8.49 µM (active), respectively. Also, the compound was classed as inactive in [8], in assay [9] and in [10].

Turning to `COc1ccc(C(=O)c2ccccc2)c(O)c1`, the result in assay [1] and in assay [17] was inactive. Moreover, the AC50 in assay [15] is 12.6 µM (active); in assay [16] it was 18.5 µM (active).

Turning to `C=C(C)C1CC=C(C)CC1` (stereo not drawn), the compound was called inactive in assay [1] and in assay [2].

`COC(=O)[C@H](Cc1ccccc1)NC(=O)[C@@H](N)CC(=O)O` (H-Asp-Phe-OMe): the compound was called inactive in assay [3], in assay [4], in assay [5], in [6], in assay [7] and in [8]. Further, the result in assay [9], in assay [11], in assay [12], in assay [13], in [14] and in assay [2] was inactive. In addition, the outcome in [18] and in assay [19] was inactive. In assay [10], the AC50 was 15 µM (active).

For the compound `CCCCCCCCCCCC(=O)N(C)CC(=O)O`, the compound was called inactive in assay [3] and in [12]. The AC50 in assay [4] was 2.9 µM (active); in [5], 22.8 µM (active); in assay [6], 20.2 µM (active); in assay [7] it was 0.0576 µM (active); in [8], 0.613 µM (active); in [9], 14.6 µM (active). Besides, the AC50 in assay [10] was 2.9 µM (active); in [11] it was 23.1 µM (active); in assay [13], 21.6 µM (active); in assay [14], 21.9 µM (active).

`CC(C)(CO)C(O)C(=O)NCCCO` (stereo not drawn): in [1], the compound was called inactive.

With `CC(=O)/C=C/C1C(C)=CCCC1(C)C` (stereo not drawn), the compound was called inactive in assay [1] and in assay [2].

Consider `CC1(C)CC(O)CC(C)(C)N1[O]`, for which the outcome in assay [1], in [3], in assay [4], in [5], in [6] and in [7] was inactive. The result in assay [8], in assay [9], in assay [10], in assay [12], in assay [13] and in [14] was inactive. Also, in [11], the AC50 is 0.0204 µM (active).

For the compound `Cc1cccc(C(C)(C)C)c1O`, the outcome in assay [15] and in assay [17] was inactive. The AC50 in [16] was 121 µM (active).

For the compound `CCOC(=O)C1=NOC(c2ccccc2)(c2ccccc2)C1`, the call in assay [1] and in assay [2] was inactive.

For the origin of these results see PubChem BioAssay (EPA / NIEHS).
